According to ChEMBL document CHEMBL3988442, “University of Dundee, Small-Polar-MMV Screening Library” (2021):

Target: AMP-activated protein kinase, AMPK (Homo sapiens) (UniProt P54646+O43741+P54619+Q9UGJ0+Q9Y478+Q13131+Q9UGI9)
Test: AMP-dependent Kinase enzyme assay. An in vitro enzyme assay that detects ADP turnover that is directly proportional to AMPK activity. This uses naive AMPK that is activated during the assay with MK-8722
Type: functional
Set-up: scale not given: direction of the effect not stated beside the values
Conditions: 30 µM

**Q.** Which Percent Effect does the source give for `N#Cc1ccc(CN(CCF)Cc2cccc(F)c2)cc1` here?
**A.** -7.25%

**Q.** How did the Percent Effect turn out when `CCc1c(C)nn2c(O)cc(C3CCN(C(=O)c4ccccn4)C3)nc12` (stereo not given) was run?
**A.** 4.34%

**Q.** Which Percent Effect does the source give for `Cc1ccc(N2CCCN(C(=O)CCc3ccsc3)CC2)nn1` here?
**A.** -4.33%

**Q.** `Cc1c(C(=O)NC2CCCOC2)nnn1-c1ccc(Cl)cc1F` (stereo not given) was tested. Which Percent Effect did it give?
**A.** 0.0565%

**Q.** `CC1CCN(CCNC(=O)c2sccc2C2CC2)CC1` was tested. Which Percent Effect did it give?
**A.** 5.67%

**Q.** How did the Percent Effect turn out when `O=C(NCc1ccc(-n2cncn2)nc1)c1cc(Cl)ccn1` was run?
**A.** -4.58%

**Q.** Which Percent Effect does the source give for `O=S(=O)(NCCCn1cncn1)c1ccc2c(c1)OCCO2` here?
**A.** 8.28%

**Q.** `COCC1CCCN(c2cncc(OCc3ccccc3)n2)C1` (stereo not given) was tested. Which Percent Effect did it give?
**A.** 1.9%

**Q.** For `O=C(NCc1cc(Br)cs1)Nc1cn[nH]c1`, which Percent Effect is on record?
**A.** -0.469%

**Q.** `CN(Cc1cc(Cl)c2c(c1)OCO2)Cc1cscn1` was tested. Which Percent Effect did it give?
**A.** -12.9%

**Q.** With `Cc1nsc(N2CCCN(C(=O)CCc3ccsc3)CC2)n1` as the compound, how does the Percent Effect read?
**A.** -4.46%

**Q.** `CC(C)Oc1cccc(F)c1C(C(=O)O)N1CCCN(C)CC1` (stereo not given) was tested. Which Percent Effect did it give?
**A.** 3.49%

**Q.** With `COc1ccccc1OCCN(C)Cc1c(C2CC2)[nH]c2ncccc12` as the compound, how does the Percent Effect read?
**A.** 11.7%

**Q.** With `CN(C1CCCCC1)S(=O)(=O)NCC1Cc2ccccc2O1` (stereo not given) as the compound, how does the Percent Effect read?
**A.** -9.03%

**Q.** For `CCCOC1CCCN(c2ncnc3c2CCN(C(=O)C2CC2)C3)C1` (stereo not given), which Percent Effect is on record?
**A.** 3.46%

**Q.** `Cc1nnc(N2CCc3cncnc3C2)c(C#N)c1C` was tested. Which Percent Effect did it give?
**A.** -187%

**Q.** With `O=C(CNc1ccc(OC2CCOC2)cc1)NCc1cccs1` (stereo not given) as the compound, how does the Percent Effect read?
**A.** 9.41%

**Q.** How did the Percent Effect turn out when `c1ccc(Cc2noc(-c3ccc(NCC4COCCO4)nc3)n2)cc1` (stereo not given) was run?
**A.** 8.79%

**Q.** With `COc1cc(C(=O)O)cc(I)c1OCC(=O)NCCc1ccccc1` as the compound, how does the Percent Effect read?
**A.** 11.9%

**Q.** With `O=C(NCCn1ccnc1)C1COCC(=O)N1Cc1ccccc1` (stereo not given) as the compound, how does the Percent Effect read?
**A.** 5.07%
